Reference: ChEMBL document CHEMBL3988442, “University of Dundee, Small-Polar-MMV Screening Library” (2021)
For some assays here: Entries with a potency or affinity are not part of this list.

Tests used:
Set-up in all cases: scale not given: direction of the effect not stated beside the values
[1] = biological target: Protein translocase subunit SecA (Escherichia coli (strain K12)) (UniProt P10408); assay: Assay to Identify E. coli SecA ATPase Inhibitors; assay type: functional; conditions: 30 µM
Chain of Protein translocase subunit SecA (Escherichia coli (strain K12)) (P10408 whole entry): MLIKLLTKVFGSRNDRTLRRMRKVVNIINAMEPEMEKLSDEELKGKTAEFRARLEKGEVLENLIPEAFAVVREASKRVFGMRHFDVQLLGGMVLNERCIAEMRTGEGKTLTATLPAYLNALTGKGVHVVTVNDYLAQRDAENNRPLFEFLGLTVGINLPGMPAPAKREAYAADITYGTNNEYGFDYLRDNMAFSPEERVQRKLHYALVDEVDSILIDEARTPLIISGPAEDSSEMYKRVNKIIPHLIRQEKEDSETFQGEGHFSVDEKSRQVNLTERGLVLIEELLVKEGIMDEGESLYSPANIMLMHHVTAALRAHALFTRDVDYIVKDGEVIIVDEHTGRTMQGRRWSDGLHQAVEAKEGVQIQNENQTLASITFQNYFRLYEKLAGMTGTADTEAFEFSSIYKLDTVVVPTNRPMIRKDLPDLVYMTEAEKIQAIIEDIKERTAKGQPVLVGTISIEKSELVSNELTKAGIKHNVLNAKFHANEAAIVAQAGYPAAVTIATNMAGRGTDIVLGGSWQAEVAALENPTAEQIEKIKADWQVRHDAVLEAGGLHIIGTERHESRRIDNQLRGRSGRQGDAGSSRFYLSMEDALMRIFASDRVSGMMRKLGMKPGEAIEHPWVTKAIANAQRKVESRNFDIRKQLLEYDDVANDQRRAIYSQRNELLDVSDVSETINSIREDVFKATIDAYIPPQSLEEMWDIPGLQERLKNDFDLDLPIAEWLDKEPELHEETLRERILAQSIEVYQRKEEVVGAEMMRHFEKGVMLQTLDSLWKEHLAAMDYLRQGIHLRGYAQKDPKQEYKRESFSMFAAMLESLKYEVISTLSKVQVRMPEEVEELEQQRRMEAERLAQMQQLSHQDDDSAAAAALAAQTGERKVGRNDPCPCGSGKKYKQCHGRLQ

[2] = biological target: T1, Ubiquitin-activating enzyme e1, putative (Leishmania donovani (strain BPK282A1)) (UniProt E9BSI1); assay: Leishmania donovani Ubiquitin Activating Enzyme (LdE1); assay type: functional; conditions: 30 µM
T1 sequence (whole entry): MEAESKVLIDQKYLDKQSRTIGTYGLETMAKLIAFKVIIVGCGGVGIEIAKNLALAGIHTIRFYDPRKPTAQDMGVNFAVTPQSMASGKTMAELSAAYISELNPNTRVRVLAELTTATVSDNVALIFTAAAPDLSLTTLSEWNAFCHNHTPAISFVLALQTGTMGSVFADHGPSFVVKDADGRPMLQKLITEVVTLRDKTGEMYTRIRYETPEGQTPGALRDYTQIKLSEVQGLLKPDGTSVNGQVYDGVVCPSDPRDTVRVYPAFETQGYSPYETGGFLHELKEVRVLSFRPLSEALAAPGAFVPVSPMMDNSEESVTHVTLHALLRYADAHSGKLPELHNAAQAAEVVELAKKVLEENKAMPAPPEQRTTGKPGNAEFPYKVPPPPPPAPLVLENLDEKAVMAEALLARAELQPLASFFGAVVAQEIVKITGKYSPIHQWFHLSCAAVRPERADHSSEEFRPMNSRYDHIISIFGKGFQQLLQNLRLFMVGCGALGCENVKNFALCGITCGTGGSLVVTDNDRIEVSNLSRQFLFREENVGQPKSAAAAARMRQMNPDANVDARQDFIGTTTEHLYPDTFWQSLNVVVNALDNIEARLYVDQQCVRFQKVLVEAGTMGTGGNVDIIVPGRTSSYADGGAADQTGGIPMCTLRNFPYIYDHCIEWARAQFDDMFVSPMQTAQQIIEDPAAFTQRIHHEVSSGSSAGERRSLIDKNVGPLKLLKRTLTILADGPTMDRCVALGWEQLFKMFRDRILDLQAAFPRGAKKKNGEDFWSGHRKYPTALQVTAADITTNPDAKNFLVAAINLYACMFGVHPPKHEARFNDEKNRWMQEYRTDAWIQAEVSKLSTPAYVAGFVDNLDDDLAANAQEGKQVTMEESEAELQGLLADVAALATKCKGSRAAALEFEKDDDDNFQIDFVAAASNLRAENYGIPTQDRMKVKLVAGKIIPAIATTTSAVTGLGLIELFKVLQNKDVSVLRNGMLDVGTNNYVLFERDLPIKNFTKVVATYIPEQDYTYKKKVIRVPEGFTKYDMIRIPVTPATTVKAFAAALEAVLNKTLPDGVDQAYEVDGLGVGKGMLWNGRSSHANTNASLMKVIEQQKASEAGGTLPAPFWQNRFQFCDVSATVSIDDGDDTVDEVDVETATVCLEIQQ

[3] = biological target: Sialic acid-binding Ig-like lectin 9 (Homo sapiens) (UniProt Q9Y336); assay: Hs-Siglec9 ALPHAscreen SOP 20170721; conditions: 10 µM
Chain of Sialic acid-binding Ig-like lectin 9 (Homo sapiens) (Q9Y336 whole entry): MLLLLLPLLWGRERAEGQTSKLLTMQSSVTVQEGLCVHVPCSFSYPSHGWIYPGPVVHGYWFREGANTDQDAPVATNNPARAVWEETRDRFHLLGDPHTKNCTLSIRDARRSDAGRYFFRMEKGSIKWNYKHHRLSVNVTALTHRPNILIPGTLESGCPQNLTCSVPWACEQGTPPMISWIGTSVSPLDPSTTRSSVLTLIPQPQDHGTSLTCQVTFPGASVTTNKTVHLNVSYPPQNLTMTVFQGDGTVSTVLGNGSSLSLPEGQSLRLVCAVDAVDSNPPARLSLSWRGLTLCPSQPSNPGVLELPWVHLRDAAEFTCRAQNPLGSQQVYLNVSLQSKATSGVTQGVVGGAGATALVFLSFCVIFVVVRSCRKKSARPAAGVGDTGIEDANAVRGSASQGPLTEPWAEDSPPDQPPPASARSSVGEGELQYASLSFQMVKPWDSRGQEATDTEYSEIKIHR

[4] = test system: Trypanosoma cruzi; assay: Trypanosoma cruzi phosphomannomutase and mannose-1-phosphate guanylyltransferase assay; assay type: functional; conditions: 10 µM
[5] = biological target: T2, Arginase-2, mitochondrial (Homo sapiens) (UniProt P78540); assay: in vitro enzyme assay to detect the production of urea directly proportional to the activity of Arginase II; assay type: functional; conditions: 33.3 µM; note: in the data most compounds retested in dose-response had high values
T2 sequence (whole entry): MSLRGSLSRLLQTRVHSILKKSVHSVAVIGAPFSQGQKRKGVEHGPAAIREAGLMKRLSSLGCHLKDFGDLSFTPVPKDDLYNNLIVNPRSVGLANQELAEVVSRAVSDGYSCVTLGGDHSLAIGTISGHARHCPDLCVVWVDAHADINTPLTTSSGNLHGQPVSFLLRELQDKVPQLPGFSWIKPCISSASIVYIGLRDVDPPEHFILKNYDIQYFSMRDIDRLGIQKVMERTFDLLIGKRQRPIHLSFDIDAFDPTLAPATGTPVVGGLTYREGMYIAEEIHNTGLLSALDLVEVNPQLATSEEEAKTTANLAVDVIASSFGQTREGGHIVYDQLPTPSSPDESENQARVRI

[6] = biological target: T3, Proteasome subunit beta (Trypanosoma cruzi) (UniProt O96673); assay: Trypanosoma cruzi proteasome chymotrypsin-like activity (TcProtChymo) assay.; note: in the data most compounds retested in dose-response had high values; assay type: functional; conditions: 9.37 µM
T3 sequence (whole entry): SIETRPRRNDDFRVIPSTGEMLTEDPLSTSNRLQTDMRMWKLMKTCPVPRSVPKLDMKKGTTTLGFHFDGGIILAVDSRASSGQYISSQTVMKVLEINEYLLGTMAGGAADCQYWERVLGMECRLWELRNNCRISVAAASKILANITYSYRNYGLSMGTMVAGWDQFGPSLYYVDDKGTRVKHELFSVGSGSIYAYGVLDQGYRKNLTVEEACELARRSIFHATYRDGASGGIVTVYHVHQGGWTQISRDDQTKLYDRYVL

[7] = species on record: Homo sapiens; assay: To identify inhibition of the IFN signalling (Jak-Stat) pathway via expression of an eGFP reporter gene under the control of an IFN-stimulated response element (ISRE) containing MxA promoter.; assay type: functional; conditions: 30 µM
[8] = biological target: T4, Tyrosyl-tRNA synthetase, putative (Trypanosoma cruzi (strain CL Brener)) (UniProt Q4DSP6); assay: Trypanosoma cruzi tyrosyl tRNA synthetase (TcYRS) _High Tyrosine SOP; assay type: functional; conditions: 30 µM; note: in the data most compounds retested in dose-response had high values
T4 sequence (whole entry): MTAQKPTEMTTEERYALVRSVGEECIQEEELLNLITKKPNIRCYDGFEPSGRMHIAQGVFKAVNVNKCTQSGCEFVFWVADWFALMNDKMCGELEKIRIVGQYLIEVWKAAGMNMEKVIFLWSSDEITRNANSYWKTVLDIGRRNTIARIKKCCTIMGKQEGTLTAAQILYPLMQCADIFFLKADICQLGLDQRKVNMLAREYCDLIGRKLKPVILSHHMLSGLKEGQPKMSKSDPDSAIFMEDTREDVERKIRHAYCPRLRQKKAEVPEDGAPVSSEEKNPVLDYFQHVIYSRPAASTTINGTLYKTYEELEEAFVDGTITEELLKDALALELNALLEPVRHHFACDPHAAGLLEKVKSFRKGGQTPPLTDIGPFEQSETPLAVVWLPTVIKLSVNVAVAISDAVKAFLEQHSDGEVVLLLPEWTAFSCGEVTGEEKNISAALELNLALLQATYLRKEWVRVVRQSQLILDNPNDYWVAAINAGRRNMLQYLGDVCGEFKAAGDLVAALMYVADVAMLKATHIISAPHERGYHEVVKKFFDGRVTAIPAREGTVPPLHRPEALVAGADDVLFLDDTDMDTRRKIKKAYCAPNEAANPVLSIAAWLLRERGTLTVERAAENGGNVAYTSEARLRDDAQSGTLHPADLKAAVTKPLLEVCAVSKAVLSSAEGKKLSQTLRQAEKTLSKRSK

[9] = biological target: T4, Tyrosyl-tRNA synthetase, putative (Trypanosoma cruzi (strain CL Brener)); assay: Trypanosoma cruzi tyrosyl tRNA synthetase (TcYRS) SOP; assay type: functional; conditions: 30 µM
[10] = biological target: Chromo domain-containing protein 1 (Saccharomyces cerevisiae (strain ATCC 204508 / S288c) (Baker's yeast)) (UniProt P32657); assay: ScCHD-1 Enzyme Inhibition Assay; assay type: functional; conditions: 30 µM; note: in the data most compounds retested in dose-response had high values
Chain of Chromo domain-containing protein 1 (Saccharomyces cerevisiae (strain ATCC 204508 / S288c) (Baker's yeast)) (P32657 whole entry, the tested form may be a part): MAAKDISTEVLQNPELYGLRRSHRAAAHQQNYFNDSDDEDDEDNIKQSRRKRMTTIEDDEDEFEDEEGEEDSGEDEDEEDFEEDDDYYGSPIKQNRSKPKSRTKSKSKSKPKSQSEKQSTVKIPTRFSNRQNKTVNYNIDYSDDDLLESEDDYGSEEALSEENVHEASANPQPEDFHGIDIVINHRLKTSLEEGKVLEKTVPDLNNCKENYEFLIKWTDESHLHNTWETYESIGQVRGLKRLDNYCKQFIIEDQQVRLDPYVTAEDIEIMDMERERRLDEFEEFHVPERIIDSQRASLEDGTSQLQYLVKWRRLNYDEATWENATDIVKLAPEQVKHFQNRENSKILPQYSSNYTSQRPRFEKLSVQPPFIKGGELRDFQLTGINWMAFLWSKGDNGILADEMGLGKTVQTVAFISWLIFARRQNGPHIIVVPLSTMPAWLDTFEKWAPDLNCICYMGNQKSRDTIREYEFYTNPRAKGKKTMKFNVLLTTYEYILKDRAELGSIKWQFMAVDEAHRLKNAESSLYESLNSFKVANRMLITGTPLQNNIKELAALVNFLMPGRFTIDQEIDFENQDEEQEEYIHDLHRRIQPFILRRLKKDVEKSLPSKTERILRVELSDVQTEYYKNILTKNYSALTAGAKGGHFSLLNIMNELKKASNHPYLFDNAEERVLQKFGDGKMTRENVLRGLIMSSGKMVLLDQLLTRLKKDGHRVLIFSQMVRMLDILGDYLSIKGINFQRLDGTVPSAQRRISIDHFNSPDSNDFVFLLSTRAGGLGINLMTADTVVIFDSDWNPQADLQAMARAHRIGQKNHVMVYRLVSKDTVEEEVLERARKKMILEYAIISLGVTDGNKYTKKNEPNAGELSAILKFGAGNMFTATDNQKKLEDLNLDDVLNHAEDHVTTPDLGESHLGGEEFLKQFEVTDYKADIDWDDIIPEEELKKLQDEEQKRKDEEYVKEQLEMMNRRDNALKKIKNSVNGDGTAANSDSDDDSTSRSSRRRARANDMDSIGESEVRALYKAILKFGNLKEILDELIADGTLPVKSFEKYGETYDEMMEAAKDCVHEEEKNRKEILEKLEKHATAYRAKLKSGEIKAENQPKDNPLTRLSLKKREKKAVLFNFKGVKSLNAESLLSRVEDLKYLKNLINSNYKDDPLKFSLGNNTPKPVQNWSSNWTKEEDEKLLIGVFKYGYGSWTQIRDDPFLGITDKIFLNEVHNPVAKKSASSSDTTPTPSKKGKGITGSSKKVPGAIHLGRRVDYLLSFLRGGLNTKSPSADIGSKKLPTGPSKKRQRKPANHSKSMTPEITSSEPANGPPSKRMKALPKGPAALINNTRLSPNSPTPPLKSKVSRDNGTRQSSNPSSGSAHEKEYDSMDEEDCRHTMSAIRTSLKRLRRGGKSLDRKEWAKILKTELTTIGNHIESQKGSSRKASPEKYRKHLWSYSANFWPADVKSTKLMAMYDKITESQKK

Compound	Percent Effect [1] [%]	Percent Effect [2] [%]	Percent Effect [3] [%]	Percent Effect [4] [%]	Percent Effect [5] [%]	Percent Effect [6] [%]	Percent Effect [7] [%]	Percent Effect [8] [%]	Percent Effect [9] [%]	Percent Effect [10] [%]
CNc1cc(N2CCCC2CNCc2cnc(C)cn2)ncn1 (stereo not given)	-4.22	0	-3.13	1.78	6.15	2.47	21.4	2.39	1.21	2.01
CN(CC(=O)N1CCCN(Cc2cscn2)CC1)c1cnccn1	0.471	-18.2	7.79	-4.29	-3.07	0.351	9.75	0	4.71	5.41
Cc1ccoc1-c1nnc(CN2CCn3c(nnc3C3CC3)C2)o1	-3.51	0	-0.995	0.201	0.444	-4.16	7.27	-1.58	-10.3	-2.12
CCN(C)Cc1cnc(S(=O)(=O)CC)n1CCOC	-9.54	0	-2.25	-3.4	2.45	-0.856	0.566	1.6	4.88	2.11
OC(COc1ccc(F)cc1)CN1CCC(Cn2cccn2)CC1 (stereo not given)	0.447	18.2	8.44	0.933	-5.12	6.14	-5.99	10.8	23.5	-4.98
Nc1nc2nc(C3CCCN(C(=O)c4cscn4)C3)ccc2s1 (stereo not given)	0.0997	22.7	-9.01	3.55	-9.29	19.1	25.7	0	7.5	-22.1
CCc1cc(O)nc(C2CCCN2C(=O)c2cc(C)no2)n1 (stereo not given)	-0.0921	17.3	-12.2	-2.76	-2.65	11.3	20.5	-2.12	5	-14.2
Cc1cnn(CC2CCCCN2C(=O)c2cc(Cl)c[nH]2)c1 (stereo not given)	-3.19	20.8	10.9	6.53	-5.53	6.67	15.7	5.88	23.5	-9.18
CCOCC1CC2(CCN(C(=O)c3ccccn3)CC2)CO1 (stereo not given)	-5.71	-1.3	4.48	-0.876	-3.64	9.44	-3.04	1.58	2.56	-2.76
CN(C)c1cc(C(=O)N2CCCN(Cc3cscn3)CC2)ccn1	-2	7.79	1.09	2.05	6.76	-4.39	1.34	6.86	16.5	-5.32
CN1CCN(CC2CC2)C(=O)c2cnc(N3CCCC3)nc21	-7.66	0	1.44	-1	-4.88	4.16	8.07	-4.74	-10.3	-11.6
CCc1nc(C2CCCN2C(=O)CCCn2cccn2)no1 (stereo not given)	-1.9	5.2	9.24	4.66	8.4	8.25	4.76	1.96	4.71	-9.39
CCc1nccn1-c1cncc(C2CCCN2Cc2cccnc2)n1 (stereo not given)	-0.52	9.33	4.5	1.38	0.443	13.3	-9.84	6.35	20	-22.2
CN(C)CC(=O)N1CCC2(CC(=O)N(c3cccc(C#N)c3)C2)C1 (stereo not given)	-7.09	6.49	-3.56	-4.58	-5.67	13	3.5	2.63	5.13	-1.61
COc1ccc(OC)c(Sc2ncccc2C(=O)N(C)CCC#N)c1	-2.48	16.9	-3.09	0.75	0	15.5	32.7	4.83	10	-12.2
CC(C)N(C)C(=O)CN1CCCC(c2ccc(C(=O)O)cc2)C1 (stereo not given)	-2.28	18.9	-0.275	0.485	-66.1	12.3	29.1	5.85	19.5	-6.15
CCn1nc2c(cc1=O)CN(Cc1nc(-c3ccsc3)no1)CC2	-2.79	0	3.78	-0.282	6.56	4.18	27.8	4.31	6.02	-6.49
Cc1cnc(CN2CCCC2c2noc(C)n2)cn1 (stereo not given)	-3.01	-2.67	-1.58	0.602	0.444	14.5	-11.3	11.1	12.8	-6.87
Cc1ccc(F)cc1S(=O)(=O)NCc1cccnc1N(C)C	2.25	20.8	-2.76	-0.373	-5.53	14.7	26.1	7.84	21.2	-8.95
COc1ncc(C2CC(=O)NCc3nc4ccccn4c32)cn1 (stereo not given)	-5.62	5.41	1.68	-1.46	1.75	6.34	3.05	7.98	14.6	-1.5
Cn1cc(C(=O)N2CCC(Cc3nccs3)CC2)cn1	0.12	6.67	-7.82	-4.54	-1.33	6.73	15	4.23	0	-28.5
Cn1ccnc1CN1CCCC1c1noc(C2CC2)n1 (stereo not given)	-1.78	0	-0.931	0	1.33	6.19	-3.87	5.79	10.3	-4.32
c1csc(-c2nc(CN3CCn4c(nnc4C4CC4)C3)co2)c1	-2.65	5.33	1.96	-3.41	2.66	9.58	7.72	6.84	5.13	-5.6
